About 83,000 compounds went through this panel and 20% of them were active in at least one assay; those are over-represented in the sample as a whole.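 A percent growth of 40 corresponds to 60% growth inhibition; 0 means no net growth; -100 means all cells died. Active threshold: below 10.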 A number with no mark means an inactive call. Calls of active or inactive are those of the source.
Assays:
Test in all cases: NCI-60 one-dose screen, 48 h (100 = growth as untreated, 0 = no growth, -100 = all killed)
Settings in all cases: 10 µM unless noted
NCI-H23 lung = tested on: NCI-H23 lung
NCI-H226 lung = tested on: NCI-H226 lung
NCI-H322M lung = tested on: NCI-H322M lung
HOP-62 NSCLC = tested on: HOP-62 NSCLC
NCI-H460 lung = tested on: NCI-H460 lung
HOP-92 NSCLC = tested on: HOP-92 NSCLC
NCI-H522 lung = tested on: NCI-H522 lung
A549/ATCC NSCLC = tested on: A549/ATCC NSCLC
786-0 renal = tested on: 786-0 renal
COLO 205 colon = tested on: COLO 205 colon

SMILES | growth (NCI-H23 lung) | growth (NCI-H226 lung) | growth (NCI-H322M lung) | growth (HOP-62 NSCLC) | growth (NCI-H460 lung) | growth (HOP-92 NSCLC) | growth (NCI-H522 lung) | growth (A549/ATCC NSCLC) | growth (786-0 renal) | growth (COLO 205 colon)
COC(=O)[C@]12CC[C@@H](C)[C@H](C)[C@@H]1C1=CC[C@@H]3[C@@]4(C)CC(=O)[C@H](OC(=O)c5ccco5)[C@@]5(C)COC(=C45)C[C@@]3(C)[C@]1(C)CC2 | 33.5% | 23.6% | 53.7% | 34.4% | 9.59% (active) | 60.6% | 26.9% | 25% | 6.39% (active) | 
CCC(c1ccc(OC)cc1)C(CC)c1ccc(O)c(CN2CCCCC2)c1 (configuration not stated) | 63.5% | 70% | 70.7% | 95.5% | 77.1% | 52.2% | 72.3% | 84% | 59.5% | 
CCCCCC1CCCCN1C(=O)OCC (configuration not stated) | 106% | 122% | 112% | 117% | 108% | 75.9% | 98.2% | 105% | 88.2% | 
O=C1c2cc3c(cc2-c2c1c1ccc(F)cc1c(=O)n2CCCN1CCOCC1)OCO3 | 40.6% | 20.4% | 79.8% | 18.9% | 14.1% | 68.4% | 25.5% | 33.8% | 24.1% | 
Oc1ccccc1/C=N\NC(=S)Nc1ccc(F)cc1 | 30.4% | 25.7% | 30.1% | 36.5% | 4.08% (active) | 46.4% | 21.4% | 22.1% | 16.6% | 
N#CC1C(=N)Cc2ccccc2-c2ccccc21 (configuration not stated) | 57.1% | 77.8% | 78.5% | 57.6% | 27% | 49.6% | 8.86% (active) | 42.1% | 65.6% | 
COc1cc(/C=C/c2cc(/C=C/c3ccc(O)c(OC)c3)n(-c3ccccc3)c(=O)n2)ccc1O | 78.4% | 80.2% | 86.8% | 85.8% | 91% | 78.8% | 68.2% | 90.6% | 85.1% | 
N#C/C(=C\c1ccc(-c2ccc(Br)cc2)o1)c1nc(-c2ccco2)cs1 | 89.4% | 88.2% | 85% | 95.7% | 91.4% | 86.3% | 93.2% | 98.3% | 98.8% | 
CCN1CCN(C(=O)[C@]23CCC(C)(C)C[C@@H]2C2=CC[C@@H]4[C@@]5(C)C/C(=C/c6cccnc6)C(=O)C(C)(C)[C@@H]5CC[C@@]4(C)[C@]2(C)CC3)CC1 | 27.1% | 32.9% | 62.3% | 44.5% | 12.1% | 9.8% (active) | 28.4% | 13.5% | 50.2% | 
C=C(C)[C@@H]1CC[C@]2(C(=O)N3CCCNCC3)CC[C@]3(C)[C@H](CC[C@@H]4[C@@]5(C)CCC(=O)C(C)(C)[C@@H]5CC[C@]43C)[C@@H]12 | 98.4% | 90.7% | 102% | 92.9% | 97.7% | 48.4% | 101% | 86.2% | 94.9% | 
CN1CCN(c2ccc3nc(-c4[nH]ncc4Nc4ncnc5[nH]ccc45)[nH]c3c2)CC1 | -1.38% (active) | -10.2% (active) | 1.88% (active) | -0.445% (active) | 21% | 26.9% | -4.39% (active) | 24% | 2.96% (active) | 
OCC(CO)(CCl)CCl | 93.2% | 101% | 112% | 99% | 106% | 86.4% | 91.1% | 76.7% | 100% | 
N#C/C(=C\c1ccc(-c2cccc(C(F)(F)F)c2)o1)c1nc(-c2ccco2)cs1 | 91.8% | 84.1% | 89.2% | 105% | 94.4% | 86.9% | 90% | 104% | 102% | 118%
C=C(C)[C@@H]1CC[C@]2(C=NCCCNCCCCNCCCN)CC[C@]3(C)[C@H](CC[C@@H]4[C@@]5(C)CCCNC(C)(C)[C@@H]5CC[C@]43C)[C@@H]12 | 82.5% | 80.1% | 100% | 92.9% | 91.7% | 92.4% | 99.6% | 88.8% | 107% | 

Reference: PubChem BioAssay (NCI)
